PI5P4Ka inh: inhibitors of human PI5P4K alpha | P48426 | PI5P4Kalpha enzyme, ADP-Glo luminescence, 60 min; active compounds read low | max response, % | 1.2% of 330,000 active | AID 652105; active = max response of -50% or lower; inconclusive = between -30% and -50%; inactive = -30% or higher; note: value at the top dose of about 77 µM
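ADP-Glo luminescence end-point after a 60 min room-temperature kinase reaction. PI5P4Kalpha and substrate in HEPES pH 7.4 buffer with EGTA, 0.1% CHAPS and 5% DMSO; ATP at 5 microM final.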
GCN5L2 inh-1: GCN5L2 (KAT2A) acetyltransferase inhibition | Q92830 | GCN5L2 HAT assay, ThioGlo1 CoA-SH fluorescence | Potency, µM (highest dose often 58.9 µM), actives largely listed as inhibitors | 0.21% of 390,000 active
Target sequence (Q92830 whole entry, looked up): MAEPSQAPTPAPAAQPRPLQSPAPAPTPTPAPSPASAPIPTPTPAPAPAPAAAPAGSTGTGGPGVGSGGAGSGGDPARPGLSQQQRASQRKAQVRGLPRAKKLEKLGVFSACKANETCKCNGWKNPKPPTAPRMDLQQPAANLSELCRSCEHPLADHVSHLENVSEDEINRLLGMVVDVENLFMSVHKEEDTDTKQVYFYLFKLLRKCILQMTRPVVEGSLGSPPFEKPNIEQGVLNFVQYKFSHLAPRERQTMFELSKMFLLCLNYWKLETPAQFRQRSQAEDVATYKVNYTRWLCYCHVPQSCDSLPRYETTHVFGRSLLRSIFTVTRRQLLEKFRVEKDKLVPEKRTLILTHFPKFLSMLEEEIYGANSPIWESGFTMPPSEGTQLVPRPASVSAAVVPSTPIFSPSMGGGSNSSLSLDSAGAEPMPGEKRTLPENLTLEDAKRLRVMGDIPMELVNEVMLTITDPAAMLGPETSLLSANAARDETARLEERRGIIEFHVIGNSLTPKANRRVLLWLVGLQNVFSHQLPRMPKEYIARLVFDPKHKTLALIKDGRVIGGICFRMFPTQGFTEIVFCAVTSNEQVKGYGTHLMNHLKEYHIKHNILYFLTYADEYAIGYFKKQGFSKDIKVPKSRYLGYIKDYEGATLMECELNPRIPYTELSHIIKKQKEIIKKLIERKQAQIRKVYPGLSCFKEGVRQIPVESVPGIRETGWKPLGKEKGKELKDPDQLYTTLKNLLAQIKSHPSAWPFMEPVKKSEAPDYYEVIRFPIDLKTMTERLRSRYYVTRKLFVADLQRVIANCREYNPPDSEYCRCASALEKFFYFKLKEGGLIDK
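Enzyme at 20nM final was mixed with library compounds for 15 min at room temperature. Peptide H3(1-25) at 75uM, acetyl-CoA at 70uM and ThioGlo1 at 50uM were then added. Plates were read immediately and after 20 min (Ex340nm/Em540nm).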
Pin1 inh: inhibitors of human Pin1 | Q13526 | Pin1 FP peptide displacement, HiFluor488, 10 min | Potency, µM (titrated, usually from 115 µM), usual class: inhibitors | 0.009% of 390,000 active | AID 504891; active = well fitted inhibition curve with a large enough effect in the polarisation, with a control signal flat, not every such curve was filed as active; inconclusive = small, poorly fitted or top-dose-only effect, or effect the other way, or a change in a side signal; inactive = no such curve, though single readings can be large or run the other way; the % refers to the polarisation
PGK inhibitor: T. brucei PGK inhibition | P07378 | PGK/GAPDH coupled, Kinase-Glo luminescence, 60 min | Potency, µM (series often up to 57.5 µM), most hits filed as inhibitors | 0.043% of 380,000 active | AID 602233; note: nearly all actives have a fitted effect of over 60% in size
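Luminescent ATP detection (Kinase-Glo Plus) follows a 60-minute room-temperature incubation, with wells lacking PGK as controls. Buffer: 100 mM TEA (pH 7.6), 5 mM MgCl2, 0.01% Tween-20. Coupling enzyme GAPDH (100 nM final) supplies unstable 1,3-BPG in-well.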
PI4K2A inh: blocks human PI4K2A kinase activity; Q9BTU6; purified PI4K2A, ADP-Glo luminescence, 1 h; active compounds read low; activity change, negative = inhibition, % at 76.9 µM; 0.13% of 420,000 active; in the data active = activity change below about -50%; inconclusive = mostly about -30% to -49%
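ADP-Glo luminescence measured ADP generated by PI4K2A enzyme (4 ug/mL before mixing) with 1.2 mM PI substrate (pre-mix) and 300 microM ATP (pre-mix). Tris pH7.5 buffer with MgCl2, Triton X-100; 1 h reaction at ambient temperature.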
GoLoco inh red: blocks human Gai1 binding to RGS12 GoLoco peptide, red readout. Potency, µM (titrated, usually from 61.6 µM), usual class: inhibitors. 0.44% of 230,000 active. AID 880. Gai1:RGS12 GoLoco peptide FP, rhodamine, 10 min. P63096; active = well fitted inhibition curve with a large enough effect, not every such curve was filed as active; inactive = no such curve, though single readings can be large or run the other way; note: nearly all actives have a fitted effect of over 30% in size
GCN5L2 inh-2: human KAT2A HAT inhibition, hit confirmation. 70% of 140 active. GCN5L2 HAT, ThioGlo1 CoA fluorescence, 20 min. Potency, µM, actives largely listed as inhibitors. shares compounds with GCN5L2 inh-1. AID 588347
Numbers stand for hits. Sampled rows, rich in hits. Any-hit rate of the full collection: about 1.2%. Unless noted, calls come from the whole dose curve; as a rule, active = well fitted curve in the direction sought with a large enough effect; inconclusive = small, poorly fitted or top-dose-only effect, or another doubt; inactive = no such curve, though single readings can be large; an effect the other way counts as inactive or inconclusive.

How did Cc1cc(C(=O)Cn2cnc3cc(F)ccc3c2=O)c(C)n1C1CC1 do in these assays?
PI5P4Ka inh: inactive; GCN5L2 inh-1: inactive; Pin1 inh: inactive; PGK inhibitor: inactive; PI4K2A inh: inactive

Results for C/C=C(/C)C(=O)O[C@H]1C[C@@]2(C)O[C@H]2[C@@H](OC(C)=O)C2(C)CC[C@@](O)(C(C)C)C12 (stereo partly specified) ?
GCN5L2 inh-1: inactive

What do the screens show for `Cc1ccc(NC(=O)Cn2c(=O)nc(-c3ccccc3)c3ccccc32)cc1F`?
GCN5L2 inh-1: inactive; Pin1 inh: inactive; PGK inhibitor: inactive; PI4K2A inh: inactive

How did CC1CN(S(=O)(=O)c2ccc(C(=O)N3c4ccccc4CC3C)cc2)CC(C)O1 (stereo unspecified) do in these assays?
PI5P4Ka inh: inactive; GCN5L2 inh-1: inactive; Pin1 inh: inactive; PGK inhibitor: inactive; PI4K2A inh: inactive

What do the screens show for `CCc1ccc(-n2cccc2/C=C2/C(=N)N3C(=NC2=O)SN=C3S(C)(=O)=O)cc1`?
PI5P4Ka inh: -61; GCN5L2 inh-1: 20µM; Pin1 inh: inconclusive; PGK inhibitor: inactive; PI4K2A inh: inactive; GoLoco inh red: inactive; GCN5L2 inh-2: inconclusive

Results for O=C(/C=C/c1ccccc1)Nc1cccc(S(=O)(=O)Nc2ccccc2F)c1 ?
PI5P4Ka inh: -60.9; GCN5L2 inh-1: inconclusive; Pin1 inh: inactive; PGK inhibitor: inactive; PI4K2A inh: inactive; GoLoco inh red: inactive; GCN5L2 inh-2: inconclusive

What do the screens show for `O=c1c2ccccc2nc(N/N=C/c2ccc(O)cc2)n1O`?
PI5P4Ka inh: inactive; GCN5L2 inh-1: inactive; Pin1 inh: inactive; PGK inhibitor: inactive; PI4K2A inh: inactive; GoLoco inh red: inactive

How did CCOc1ccccc1OCC(=O)Nc1ccc(N2CCOCC2)cc1N1CCOCC1 do in these assays?
PI5P4Ka inh: inactive; GCN5L2 inh-1: inactive; Pin1 inh: inactive; PGK inhibitor: inactive; PI4K2A inh: inactive

How did O=c1oc2c(CN3CCCCC3)c(O)ccc2cc1-c1nc2ccccc2[nH]1 do in these assays?
GCN5L2 inh-1: inactive; Pin1 inh: inconclusive; PGK inhibitor: inactive; PI4K2A inh: inactive; GoLoco inh red: inactive

Results for N#Cc1c(-c2cccs2)nc(SCc2ccc(Cl)cc2)[nH]c1=O ?
PI5P4Ka inh: inactive; GCN5L2 inh-1: 25.1µM; PGK inhibitor: inactive; PI4K2A inh: inactive; GoLoco inh red: inactive; GCN5L2 inh-2: 28.9

How did CC(=O)N(C)c1ccc(NC(=S)NC(=O)/C=C/c2ccco2)cc1 do in these assays?
PI5P4Ka inh: inactive; GCN5L2 inh-1: inactive; Pin1 inh: inactive; PGK inhibitor: inactive; PI4K2A inh: inactive

What do the screens show for `Cc1ccc(S(=O)(=O)Oc2ccc(/C=C3/C(=N)N4C(=NC3=O)SN=C4S(C)(=O)=O)cc2)cc1`?
PI5P4Ka inh: -59; GCN5L2 inh-1: inconclusive; Pin1 inh: inconclusive; PGK inhibitor: inactive; PI4K2A inh: inactive; GCN5L2 inh-2: 10

How did CCS(=O)(=O)C1=NN2C(=N)/C(=C\c3ccc(OS(=O)(=O)c4ccccc4)cc3)C(=O)N=C2S1 do in these assays?
PI5P4Ka inh: -79; GCN5L2 inh-1: 14µM; Pin1 inh: inconclusive; PGK inhibitor: inactive; PI4K2A inh: inactive; GCN5L2 inh-2: 10

What do the screens show for `CCOC(=O)C1CCCN(C(=O)c2cc(Nc3ccc(OC)cc3)nc3ccccc23)C1` (stereo unspecified)?
PI5P4Ka inh: inactive; Pin1 inh: inconclusive; PGK inhibitor: inactive; PI4K2A inh: inactive; GoLoco inh red: inactive

What do the screens show for `COc1ccc(NC(=O)C2=CC=CN3CCS(=O)(=O)N=C23)c(OC)c1`?
PI5P4Ka inh: inactive; GCN5L2 inh-1: inactive; Pin1 inh: inactive; PGK inhibitor: inactive; PI4K2A inh: inactive

How did Cc1ccc(S(=O)(=O)/N=C2/C=C(Sc3ncn[nH]3)C(=O)c3ccccc32)cc1 do in these assays?
PI5P4Ka inh: -100; GCN5L2 inh-1: 22µM; PGK inhibitor: inconclusive; PI4K2A inh: -70; GoLoco inh red: inactive; GCN5L2 inh-2: 1.3

What do the screens show for `COc1ccc(CCN2C(=O)c3oc4ccc(F)cc4c(=O)c3C2c2ccc(C(C)(C)C)cc2)cc1` (stereo unspecified)?
GCN5L2 inh-1: inactive; Pin1 inh: inactive; PGK inhibitor: inactive; PI4K2A inh: inactive

How did CCC1=NN2C(=N)/C(=C\c3cccn3-c3ccc(Cl)cc3)C(=O)N=C2S1 do in these assays?
PI5P4Ka inh: inactive; GCN5L2 inh-1: inactive; Pin1 inh: inactive; PGK inhibitor: inactive; PI4K2A inh: inactive; GoLoco inh red: inactive

Results for O=C(O)c1ccc(-n2cccc2/C=C2/NC(=O)N(c3cccc(Cl)c3)C2=O)cc1 ?
PI5P4Ka inh: -78.8; GCN5L2 inh-1: inconclusive; PGK inhibitor: inconclusive; PI4K2A inh: inactive; GoLoco inh red: inactive; GCN5L2 inh-2: inconclusive

How did CC(=O)N1c2ccccc2C2(O)N=C(C)SC12 (stereo unspecified) do in these assays?
PI5P4Ka inh: inconclusive; GCN5L2 inh-1: 7.94µM; Pin1 inh: inactive; PGK inhibitor: inactive; PI4K2A inh: inactive; GoLoco inh red: 7.94µM; GCN5L2 inh-2: 9.13

Results for CSCCC(C(=O)N1C[C@]2(C)C[C@H]1CC(C)(C)C2)N1C(=O)c2ccccc2C1=O (stereo partly specified) ?
GCN5L2 inh-1: inactive; Pin1 inh: inactive; PGK inhibitor: inactive; PI4K2A inh: inactive; GoLoco inh red: inactive

Results for O=C(O)c1ccc(N2N=C(c3ccccc3)CC2c2ccccc2)cc1 (stereo unspecified) ?
PI5P4Ka inh: inactive; GCN5L2 inh-1: 16µM; Pin1 inh: inactive; PGK inhibitor: inactive; PI4K2A inh: inactive; GCN5L2 inh-2: 14

How did COCCCn1c(=S)[nH]c2ccc(N3CCOCC3)cc2c1=O do in these assays?
PI5P4Ka inh: inactive; GCN5L2 inh-1: inconclusive; Pin1 inh: inactive; PGK inhibitor: inactive; PI4K2A inh: inactive; GoLoco inh red: inactive; GCN5L2 inh-2: 32.4

Results for O=C(C1=NN(c2ccccc2)C2C(=O)N(c3cccc(Cl)c3)C(=O)C12)c1ccccc1 (stereo unspecified) ?
PI5P4Ka inh: inactive; GCN5L2 inh-1: 25.1µM; Pin1 inh: inconclusive; PGK inhibitor: inactive; PI4K2A inh: inactive; GoLoco inh red: inactive; GCN5L2 inh-2: 36.3

Results for COc1cccc(C(=O)Nc2cccc(OCc3cc(=O)n4cccc(C)c4n3)c2)c1 ?
GCN5L2 inh-1: inactive; Pin1 inh: inactive; PGK inhibitor: inactive; PI4K2A inh: inactive

What do the screens show for `CCSc1ccccc1C(=O)Nc1ccc(S(=O)(=O)NC(C)=O)cc1`?
PI5P4Ka inh: inactive; GCN5L2 inh-1: 17.8µM; Pin1 inh: inactive; PGK inhibitor: inactive; PI4K2A inh: inactive; GoLoco inh red: inactive; GCN5L2 inh-2: inconclusive

Results for O=C(NC1CCCC1)c1ccc2nc[nH]c2c1 ?
PI5P4Ka inh: inactive; GCN5L2 inh-1: inactive; Pin1 inh: inactive; PGK inhibitor: inactive; PI4K2A inh: inactive; GoLoco inh red: inactive

How did O=C(O)c1cccc(N2C(=O)CCC2=O)c1 do in these assays?
GCN5L2 inh-1: inactive; GoLoco inh red: inactive

Screening results: PubChem, National Center for Advancing Translational Sciences (NCATS)
